Screens as filed in PubChem BioAssay.
Compounds with a hit are over-represented: about 6.3% of the library has one in this group of screens.
ATXN2 expr inh: ATXN2 expression inhibition; HEK-293 ATXN2-luciferase reporter, luminescence, 24 h; Potency, µM (series often up to 57 µM), without a hit: at the top dose activity change, negative = inhibition, usual class: inhibitors; 360,000 compounds, 0.72% hits; further: on the % scale 0 is the no-effect control and ±100 the full control effect; nearly all actives have a fitted effect of over 55% in size
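ATXN2-luciferase reporter cells (luciferase flanked by upstream and downstream ATXN2 gene portions) were treated 24 h at 37 °C with compounds at up to 57 uM. SteadyGlo luminescence gave expression; GF-AFC fluorescence gave viability.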
VP16 counter: Gal4-VP16 reporter inhibition counter-screen. Drosophila S2 Gal4-VP16 UAS-luciferase, luminescence, 20 h. Potency, µM (titrated, usually from 53.6 µM), for inactives: top-dose activity, negative = inhibition, most hits filed as inhibitors. 310,000 compounds, 3.5% hits;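 further: Gal4-VP16 expression switched on by copper sulfate through the metallothionein promoter; on the % scale 0 is the no-effect control and ±100 the full control effect; nearly all actives have a fitted effect of over 50% in size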
TGFb inhibitor: TGF-b pathway inhibition; 410,000 compounds, 1.2% hits; AID 588855; Potency, µM (series often up to 46.1 µM), for the others: at the highest dose activity, negative = inhibition, most hits filed as inhibitors; HepG2 CAGA-GFP TGF-b/SMAD3 reporter, GFP fluorescence, 18 h; TGF-beta stimulated, 500 pg/mL final; further: on the % scale 0 is the no-effect control and ±100 the full control effect; nearly all actives have a fitted effect of over 65% in size
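Inhibition was scored as loss of TGF-beta-induced (500 pg/mL final, 18 hours, 37 degrees C) GFP in HEPG2 cells carrying a CAGA-GFP reporter, in DMEM with 1% FBS. Well GFP was summed per cell; Activity was normalised to unstimulated and stimulated DMSO wells, then concentration-response fitting.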
RORg inh: inhibitors of mouse ROR gamma transcriptional activity | 310,000 compounds, 5.4% hits | Drosophila S2 Gal4-RORgamma UAS-luciferase reporter, 20 h | Potency, µM (highest dose often 53.6 µM), for the others: at the highest dose activity change, negative = inhibition, usual class: inhibitors; further: on the % scale 0 is the no-effect control and ±100 the full control effect; nearly all actives have a fitted effect of over 60% in size
Target sequence (P51450 whole entry, looked up, the tested form may be a part): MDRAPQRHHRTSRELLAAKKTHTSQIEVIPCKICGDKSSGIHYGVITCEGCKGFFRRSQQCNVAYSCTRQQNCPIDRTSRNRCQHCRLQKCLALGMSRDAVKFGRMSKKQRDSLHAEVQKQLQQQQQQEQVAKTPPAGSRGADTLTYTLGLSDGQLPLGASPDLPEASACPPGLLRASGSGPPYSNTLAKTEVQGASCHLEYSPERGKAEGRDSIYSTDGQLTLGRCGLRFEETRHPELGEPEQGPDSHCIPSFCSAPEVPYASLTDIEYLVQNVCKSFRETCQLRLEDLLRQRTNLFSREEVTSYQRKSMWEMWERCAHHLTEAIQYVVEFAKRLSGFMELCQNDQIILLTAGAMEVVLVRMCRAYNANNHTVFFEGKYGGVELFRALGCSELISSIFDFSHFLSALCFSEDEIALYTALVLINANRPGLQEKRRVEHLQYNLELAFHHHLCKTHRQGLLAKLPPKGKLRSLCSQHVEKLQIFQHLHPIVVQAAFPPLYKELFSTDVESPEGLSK
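A Gal4/UAS one-hybrid system in insect cells: metallothionein-promoter Gal4–ROR gamma fusion plus Photinus luciferase reporter. Copper sulfate 700 uM final, 20 hr ambient incubation, luminescent detection after 10 min with reagent.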
ATXN viability: reduces viability in counter-screen for ATXN expression inhibitors; Potency, µM (titrated, usually from 56.7 µM), most hits filed as cytotoxic; 400,000 compounds, 0.49% hits; S2 cells (HEK-293 line with an ATXN2-luciferase reporter) viability, CellTiter-Fluor protease fluorescence, 24 h; further: nearly all actives have a fitted effect of over 40% in size
HepG2 tox: counter-screen for TGF-b inhibitors: cytotoxicity in HepG2 cells. HepG2 CAGA-GFP viability, ATP luminescence, 18 h. Potency, µM (doses to about 46.1 µM), without a hit: at the highest dose activity change, negative = cytotoxicity, hits mostly cytotoxic. 410,000 compounds, 0.76% hits. AID 588856
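HepG2 CAGA-GFP cells (1000/well, DMEM with 1% FBS) received compound, then TGF-beta at 500 pg/mL final, and were incubated 18 hours at 37 degrees C. Viability was read by CellTiter-Glo luminescence. Media-only wells were set as complete cell-killing and DMSO as no toxicity.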
The depositor's hits bear a star; i = inactive; ? = inconclusive; · = not tested or not shown; [ ] = another dose, or the depositor's remark. The call rests on the fitted dose curve; in most records, active means well fitted curve in the direction sought with a large enough effect; inconclusive means small, poorly fitted or top-dose-only effect, or another doubt; inactive means no such curve, though single readings can be large; an effect the other way counts as inactive or inconclusive. Potency means the concentration at half of the fitted maximal effect.

SMILES | ATXN2 expr inh | VP16 counter | TGFb inhibitor | RORg inh | ATXN viability | HepG2 tox
CCCOc1ccc(-c2c(C(=O)N/N=C/c3ccc(OC)cc3)nnn2-c2nonc2N)cc1 | -22% | ? | ? | 16µM* | i | -1%
CC(C)(C)c1ccc(C(=O)Nc2ccc(-c3nc4cc(Cl)ccc4o3)cc2)cc1 | -2% | · | -2% | · | i | -16%
CC(=O)Nc1ccc(S(=O)(=O)Nc2ccc(Cc3ccncc3)cc2)cc1 | -22% | 10µM* | -11% | ? | i | -7%
CC(=O)Nc1ccc2c(=O)n(-c3ccccc3)sc2c1 | ? | · | ? | · | · | -78%
Cc1cc(Cl)ccc1OC(C)C(=O)OCC(=O)c1ccc[nH]1 (stereo not drawn) | 1% | · | 5% | · | i | 3%
CCS(=O)(=O)c1nc(S(=O)(=O)c2ccc(C)cc2)c(N2CCCCCC2)s1 | · | · | -9% | · | ? | -2%
S=c1[nH]nc(-c2cccc3ccccc23)n1-c1cccnc1 | -10% | -2% | 17% | -43% | i | 1%
Clc1ccc(-c2nc3cnccn3c2Nc2ccc3c(c2)OCO3)cc1 | -28% | -2% | ? | ? | i | -27%
CC1=NN(c2ccccc2)C(=O)/C1=C\C=C\c1ccccc1 | ? | ? | 8.9µM* | 8.9µM* | ? | -56%
COc1ccc(C(CCNCc2ccc(N(C)C)cc2)C(C)C)cc1 (stereo not drawn) | · | ? | ? | ? | ? | 10µM*
O=C1C(=C2SCCCS2)CC/C1=C\c1ccc(F)cc1 | -80% | 3.5µM* | 6% | 4.5µM* | i | -5%
COc1ccccc1/C=C1\SC(=S)N(CCC(=O)NC2=NCCS2)C1=O | ? | -7% | 1% | 4.5µM* | · | 7%
Cc1ccc2c(c1)-c1[nH]c(=S)ncc1CS2 | · | -13% | ? | 2.2µM* | i | -3%
CCCCN(C)c1nc(-c2ccco2)c2c(c1C#N)CC(C)(C)OC2 | 22µM* | ? | ? | -91% | i | -48%
COc1ccc(-c2cn[nH]c2-c2ccc(OCc3ccccc3)cc2O)cc1 | 0% | ? | ? | 6.3µM* | i | -142%
CCCCC1CCC(CCCC(C)CCC(=O)O)CC1 (stereo not drawn) | · | · | -4% | · | · | 9%
C=CCC[C@@H](Cc1ccc(F)cc1)C(=O)OC[C@H](C)NC(=O)[C@@H](CC=C)CC(=O)N(CCO)Cc1ccccc1 | ? | · | 13µM* | · | ? | -21%
Cc1ccc(NS(=O)(=O)c2ccc(NC(=O)c3cccs3)cc2)c(C)c1 | -16% | -14% | 0% | ? | i | 12%
O=C(CCc1ccccc1)NC(=S)Nc1ccccc1[N+](=O)[O-] | 4% | 11µM* | -17% | 10µM* | i | -2%
NC(=S)Cc1ccccc1Cl | 6% | -26% | -5% | 10µM* | i | -43%
Cc1cc(C(=O)CCl)c(C)n1-c1ccon1 | 77% | ? | ? | 8.9µM* | ? | -89%
O=C(NCc1ccc(Cl)cc1)c1cnc2sc(N3CCOCC3)nn2c1=O | -8% | · | -15% | · | i | -41%
COC(=O)c1nnc(C(=O)NCc2ccccc2)c2[nH]c3ccc(OC)cc3c12 | · | -5% | · | 10% | · | ·
CSC1=C(C#N)C(c2ccccc2Cl)C2=C(N1)c1ccccc1C2=O (stereo not drawn) | -18% | 12% | 18% | -14% | ? | 5%
Cc1cccn2cc(-c3ccc(NC(=O)Cc4ccccc4)cc3)nc12 | -24% | ? | ? | 5µM* | ? | -61%
SMILES | ATXN2 expr inh | VP16 counter | TGFb inhibitor | RORg inh | ATXN viability | HepG2 tox
S=C1NC[C@H](c2ccccc2)N1CC1CCCCC1 | -10% | 4.5µM* | ? | 1.1µM* | ? | -3%
N/C(COc1cccc(C(F)(F)F)c1)=N\NC(=O)c1cccnc1Oc1ccccc1 | -13% | 1.3µM* | -6% | 0.5µM* | i | -18%
Cc1ccc(-c2csc(N(CCCN(C)C)C(=O)c3ccco3)n2)cc1 | -38% | 3.5µM* | ? | 0.63µM* | i | -2%
O=C(NC(=S)N1CCN(c2ccccn2)CC1)c1ccco1 | · | 3.2µM* | -17% | 0.18µM* | ? | -3%
CCN(C(=O)CSc1nnc(-c2ccccc2Cl)n1N)c1c(N)n(Cc2ccccc2)c(=O)[nH]c1=O | · | · | 5% | · | i | 8%
CC(C)(C)S(=O)N1Cc2cc(C(=O)NCc3ccc(Oc4ccccc4)cc3)nc(-c3cccc(-c4cc5ccccc5o4)c3)c2[C@H]1CCO (stereo partly drawn) | ? | · | ? | · | · | -95%
CC(C)NC(=O)c1ccc2c3n(nc2c1)-c1ccccc1CO3 | ? | 4.5µM* | -18% | 4µM* | i | -61%
Cc1ccc(C(=O)OCC(=O)NC2CCCC2)cc1C | 8% | -6% | -5% | -7% | i | 1%
COC(=O)c1sccc1NC(=S)Nc1ccc(F)cc1F | · | ? | 2% | 5.6µM* | i | 4%
Clc1ccccc1N=C1NN=C(c2cccs2)CS1 | 101% | ? | ? | 11µM* | i | -3%
CCOc1ccc(C(=O)Nc2ncn[nH]2)cc1 | · | 0% | 5% | -27% | i | 3%
COc1ccc(S(=O)(=O)N2CCN(C(=S)Nc3ccc(S(N)(=O)=O)cc3)CC2)cc1 | 3% | -10% | -28% | 11% | i | 1%
COc1cc(/C=C/c2ccnc3ccccc23)cc(OC)c1OC | · | · | -4% | · | · | -30%
Cc1ccc2occ(CC(=O)Nc3ccc(S(=O)(=O)N4CCCC(C)C4)cc3)c2c1 (stereo not drawn) | ? | · | ? | · | ? | -35%
CC(C)(C)C1CCC(C(=O)Nc2nccs2)CC1 (stereo not drawn) | · | 8.9µM* | 5% | 4.5µM* | i | 18%
O=C(CN1C(=O)COc2ccc(S(=O)(=O)N3CCCC3)cc21)N1CCN(c2ccc(Cl)cc2)CC1 | -10% | · | ? | · | ? | -41%
Cn1nnnc1Sc1ncnc2scc(-c3cccs3)c12 | 8.9µM* | · | ? | · | i | -107%
O=C(CCCN1C(=O)/C(=C\c2ccco2)SC1=S)Nc1ccc2ccccc2c1 | 171% | 10µM* | -12% | 13µM* | i | -9%
Cc1ccc(NC(=S)Nc2ccc3cn[nH]c3c2)c(C)c1 | -9% | -10% | -9% | ? | i | 10%
CC(C)n1nc(-c2cc3cc(O)ccc3[nH]2)c2c(N)ncnc21 | 5µM* | · | · | · | ? | ·
COc1ccc2c(CNCCc3cccs3)c(C(=O)O)n(Cc3ccc(F)cc3Cl)c2c1 | · | · | ? | · | · | 18µM*
CC1(C)S[C@@H]2[C@H](NC(=O)C(C(=O)Oc3ccc4c(c3)CCC4)c3ccccc3)C(=O)N2[C@H]1C(=O)O (stereo partly drawn) | · | · | · | · | i | ·
CCOc1ccc(C2C=C(c3ccc(C)cc3)Nc3ncnn32)cc1 (stereo not drawn) | · | -6% | · | 11µM* | · | ·
CC(Sc1nnc(-c2ccccc2)c(-c2ccccc2)n1)C(=O)N1CCc2ccccc21 (stereo not drawn) | 1% | 11µM* | ? | 2.2µM* | i | -37%
